Some test systems named below: RPMI-8226 leukemia; OVCAR-8 ovarian; OVCAR-5 ovarian; OVCAR-4 ovarian; IGROV1 ovarian; OVCAR-3 ovarian; NCI/ADR-RES ovarian; T-47D breast; HS 578T breast; SK-OV-3 ovarian.
Holding throughout (assay): NCI-60 one-dose screen, 48 h (100 = growth as untreated, 0 = no growth, -100 = all killed)
Holding throughout (settings): 10 µM unless noted

This is part of a sample that, as a whole, favours compounds with a hit. Of some 83,000 tested, about 20% had one in any assay.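 Percent growth is the endpoint: 0 to 100 indicates growth inhibition (40 means 60% inhibition), 0 means no net growth, and negative values indicate cell death.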 A number with no mark means an inactive call. The source made the active and inactive calls. Rule for the calls: active = growth percent below 10; inactive = the rest.

In PubChem BioAssay (NCI) one finds growth data, which are given here for 15 molecules.

On to `CC1(O)COCCCCOc2c(CN)cccc2NC(=O)c2nc(cnc2N)-c2ccc(cc2)S(=O)(=O)C(C)(C)C1` (configuration not stated), for which the growth with RPMI-8226 leukemia is -36.8% (active); with OVCAR-8 ovarian, -22.8% (active); in the test with OVCAR-5 ovarian, 3.73% (active); in the test with OVCAR-4 ovarian, -70.2% (active); in the test with IGROV1 ovarian it was -57.3% (active); in the test with OVCAR-3 ovarian, -77.2% (active). Also, the growth in the test with NCI/ADR-RES ovarian is 48.5%; with T-47D breast, -19.8% (active).

For the molecule `COc1cc(CNC(=O)Cc2ccccc2)ccc1OCc1cn(-c2ccc(F)cc2)nn1`, the growth in the test on RPMI-8226 leukemia is 89.8%; with OVCAR-8 ovarian it was 95.5%; in the test on OVCAR-5 ovarian it was 108%; in the test on OVCAR-4 ovarian, 78.2%; in the test on OVCAR-3 ovarian, 107%; with HS 578T breast, 99.1%. The growth in the test with NCI/ADR-RES ovarian and in the test on T-47D breast was 94.7% each time.

In the case of `Cc1ccc(N=NC2C(=O)N(c3ccc(Cl)cc3)N(c3ccc(Cl)cc3)C2=O)cc1`, the growth in the test on RPMI-8226 leukemia is 78.1%; in the test with OVCAR-8 ovarian, 98.2%; with OVCAR-5 ovarian, 99.8%; in the test with OVCAR-4 ovarian, 102%; in the test on IGROV1 ovarian it was 95.8%; with HS 578T breast, 102%. Besides, the growth in the test on NCI/ADR-RES ovarian is 98.9%; in the test on T-47D breast, 83.2%.

On to `O=C(NCc1ccco1)C1CN(c2ccc(Cl)cc2)N(c2ccc(Cl)cc2)C1=O` (configuration not stated), for which the growth in the test on RPMI-8226 leukemia was 48%; in the test with OVCAR-8 ovarian, 66.4%; with OVCAR-5 ovarian, 82.2%; with OVCAR-4 ovarian it was 57.7%; in the test with IGROV1 ovarian, 46.3%; in the test with OVCAR-3 ovarian, 3.64% (active). Besides, the growth is 36.7% in the test with HS 578T breast, 24.3% with NCI/ADR-RES ovarian and 43.2% in the test with T-47D breast.

Turning to `COC(=O)c1c2c(c(C)[n+]([O-])c1C)C(=O)C=C(NCc1ccc(F)c(F)c1)C2=O`, the growth in the test on RPMI-8226 leukemia was -6.01% (active); in the test on OVCAR-8 ovarian, -2.54% (active); in the test on OVCAR-5 ovarian it was -83.1% (active); in the test with OVCAR-4 ovarian it was -98.7% (active); with IGROV1 ovarian, -67.3% (active); with OVCAR-3 ovarian, -47.2% (active). The growth is -20.4% (active) in the test on HS 578T breast, -17.5% (active) in the test with NCI/ADR-RES ovarian and -42.5% (active) with T-47D breast.

As to `COc1cc(/C=C2\CN(C)C/C(=C\c3cc(CN4CCCC4)c(O)c(OC)c3)C2=O)cc(CN2CCCC2)c1O`, the growth was 81% with RPMI-8226 leukemia; 65.5% in the test on OVCAR-8 ovarian; 94.5% in the test with OVCAR-5 ovarian; 65.8% with OVCAR-4 ovarian; 82% with IGROV1 ovarian; 50% with OVCAR-3 ovarian. For the same molecule, the growth in the test on NCI/ADR-RES ovarian was 100%; with T-47D breast, 79.7%.

`CCCCN1CCN(c2ccc3nc(-c4ccc5nc(-c6ccc(OCC)cc6)[nH]c5c4)[nH]c3c2)CC1`: the growth with RPMI-8226 leukemia was -25.3% (active); with OVCAR-8 ovarian, 70.1%; in the test with OVCAR-5 ovarian it was 135%; in the test with OVCAR-4 ovarian, 55.2%; with IGROV1 ovarian, 71.9%; in the test on HS 578T breast, 74.4%. Further, the results for the growth with NCI/ADR-RES ovarian and with T-47D breast were 87.8% and 59.7%, respectively.

As for `C[n+]1c2ccccc2nc2ccc(NCCO)cc21`, the growth in the test on RPMI-8226 leukemia was 66.8%; in the test on OVCAR-8 ovarian, 82.1%; in the test on OVCAR-5 ovarian, 102%; in the test on SK-OV-3 ovarian, 112%; with IGROV1 ovarian it was 63.9%; with OVCAR-3 ovarian it was 79.2%. The growth with HS 578T breast is 82.7%; with NCI/ADR-RES ovarian it was 86.4%; in the test with T-47D breast, 91.9%.

`COc1cc2nc(NC3CCC3)nc(NC3CCN(C(C)C)CC3)c2cc1OC`: the growth was -7.43% (active) in the test with RPMI-8226 leukemia; 58.2% in the test with OVCAR-8 ovarian; 97.2% with OVCAR-5 ovarian; 62.5% in the test on OVCAR-4 ovarian; 85.7% with OVCAR-3 ovarian; 66.2% in the test on HS 578T breast. Also, the growth with NCI/ADR-RES ovarian was 96.9%; with T-47D breast, -7.17% (active).

Consider `COC(=O)/C(CCC=C(C)C)=C1\[C@@H](OC(C)=O)C[C@@]2(C)[C@H]1C[C@@H](O)[C@H]1[C@@]3(C)CC[C@H](NCCO)[C@@H](C)[C@@H]3CC[C@@]12C`, for which the growth with RPMI-8226 leukemia is 101%; with OVCAR-8 ovarian, 101%; in the test on OVCAR-5 ovarian it was 104%; with OVCAR-4 ovarian, 107%; with IGROV1 ovarian it was 99.4%; with OVCAR-3 ovarian it was 105%. Further, the growth is 93.3% in the test on HS 578T breast, 101% in the test on NCI/ADR-RES ovarian and 103% with T-47D breast.

As for `O=Cc1c(OCc2cnnn2CC(=O)Nc2ccc(Br)cc2)ccc2ccccc12`, the growth was 104% in the test with RPMI-8226 leukemia; 96.1% in the test with OVCAR-8 ovarian; 95% with OVCAR-5 ovarian; 97% in the test on OVCAR-4 ovarian; 85.9% in the test on IGROV1 ovarian; 97.2% in the test with OVCAR-3 ovarian. Besides, the values for the growth in the test on NCI/ADR-RES ovarian and in the test on T-47D breast were 90.5% and 78.7%, respectively.

As to `O=C1Nc2ccccc2/C1=C/c1ccc[nH]1`, the growth in the test with RPMI-8226 leukemia is 97.6%; with OVCAR-8 ovarian it was 92.8%; with OVCAR-5 ovarian, 78.7%; in the test with OVCAR-4 ovarian, 29.8%; in the test on IGROV1 ovarian it was 49.7%; in the test with OVCAR-3 ovarian, 81.7%. Besides, the growth is 99.9% in the test with NCI/ADR-RES ovarian and -24.3% (active) with T-47D breast.

Regarding `Cc1cccc2c(=O)c3c(sc12)c(NCCCNCCO)nc1ccccc13`, the growth was -26.5% (active) in the test with RPMI-8226 leukemia; 45.4% with OVCAR-8 ovarian; 74.4% in the test with OVCAR-5 ovarian; 54.3% in the test on OVCAR-4 ovarian; 15.1% in the test with IGROV1 ovarian; 64.5% with OVCAR-3 ovarian. Also, the growth in the test with HS 578T breast is 45.4%; in the test on NCI/ADR-RES ovarian it was 60.5%; in the test on T-47D breast, 62.7%.

On to `O=C(/C=C/c1ccc(F)cc1)c1ccc(Nc2nc(NCCO)nc(Nc3ccc(Cl)cc3)n2)cc1`, for which the growth was 1.78% (active) in the test with RPMI-8226 leukemia; 78.4% in the test on OVCAR-8 ovarian; 96.8% in the test with OVCAR-5 ovarian; 78.6% in the test on OVCAR-4 ovarian; 96.4% with IGROV1 ovarian; 77% in the test on OVCAR-3 ovarian. Further, the growth in the test with HS 578T breast is 86.8%; with NCI/ADR-RES ovarian, 87.2%; in the test with T-47D breast it was 41.5%.

`O=c1c2cc(F)ccc2sc2c(NCCN3CCCC3)nc3ccccc3c12`: the growth in the test on RPMI-8226 leukemia is 33.9%; with OVCAR-8 ovarian it was 63%; with OVCAR-5 ovarian, 72.1%; with OVCAR-4 ovarian, 54.2%; in the test on IGROV1 ovarian, 61.7%; in the test on OVCAR-3 ovarian, 48.8%. Further, the values for the growth with HS 578T breast, with NCI/ADR-RES ovarian and in the test with T-47D breast were 56.8%, 66.4% and 61.9%, respectively.
